These results are taken from ChEMBL document CHEMBL3988442, “University of Dundee, Small-Polar-MMV Screening Library” (2021).

For some of these results: Entries with a potency or affinity are not part of this list.

Set-up in all cases: scale not given: direction of the effect not stated beside the values
Experiment [1] deals with Protein translocase subunit SecA (Escherichia coli (strain K12)) (UniProt P10408). Put plainly: Assay to Identify E. coli SecA ATPase Inhibitors. The class given is functional. The settings on record: 30 µM.
Experiment [2] deals with T1, Ubiquitin-activating enzyme e1, putative (Leishmania donovani (strain BPK282A1)) (UniProt E9BSI1).
T1 sequence (whole entry): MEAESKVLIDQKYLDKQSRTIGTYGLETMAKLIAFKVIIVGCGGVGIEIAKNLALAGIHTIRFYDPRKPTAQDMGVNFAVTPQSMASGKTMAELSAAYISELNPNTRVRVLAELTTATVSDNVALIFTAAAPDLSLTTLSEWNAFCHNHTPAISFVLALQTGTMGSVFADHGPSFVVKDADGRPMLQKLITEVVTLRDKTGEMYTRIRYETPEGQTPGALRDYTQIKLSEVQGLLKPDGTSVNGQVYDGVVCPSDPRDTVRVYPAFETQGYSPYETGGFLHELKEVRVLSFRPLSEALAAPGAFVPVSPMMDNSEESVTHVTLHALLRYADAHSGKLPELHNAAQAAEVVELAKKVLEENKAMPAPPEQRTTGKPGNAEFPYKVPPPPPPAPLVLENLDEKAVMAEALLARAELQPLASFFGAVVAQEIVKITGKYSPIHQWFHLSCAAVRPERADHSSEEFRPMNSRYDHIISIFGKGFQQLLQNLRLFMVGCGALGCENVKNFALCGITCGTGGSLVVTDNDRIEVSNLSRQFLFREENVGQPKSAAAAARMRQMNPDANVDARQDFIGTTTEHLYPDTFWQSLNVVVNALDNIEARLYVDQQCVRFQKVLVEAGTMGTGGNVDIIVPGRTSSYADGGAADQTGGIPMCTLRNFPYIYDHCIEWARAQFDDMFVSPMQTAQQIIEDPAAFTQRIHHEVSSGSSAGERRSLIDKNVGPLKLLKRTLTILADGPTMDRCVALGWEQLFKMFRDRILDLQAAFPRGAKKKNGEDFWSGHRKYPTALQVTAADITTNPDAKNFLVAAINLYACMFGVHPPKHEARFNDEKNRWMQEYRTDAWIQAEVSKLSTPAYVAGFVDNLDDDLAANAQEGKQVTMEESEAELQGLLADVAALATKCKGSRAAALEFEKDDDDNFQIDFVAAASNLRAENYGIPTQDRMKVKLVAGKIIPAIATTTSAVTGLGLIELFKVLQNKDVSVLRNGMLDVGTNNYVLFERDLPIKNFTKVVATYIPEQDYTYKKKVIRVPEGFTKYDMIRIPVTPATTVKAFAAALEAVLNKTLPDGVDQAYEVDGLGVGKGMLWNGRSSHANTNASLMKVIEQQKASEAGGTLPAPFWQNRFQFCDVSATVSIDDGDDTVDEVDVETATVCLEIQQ
Put plainly: Leishmania donovani Ubiquitin Activating Enzyme (LdE1). The experiment is classed as functional. Conditions: 30 µM.

Experiment [3] deals with Sialic acid-binding Ig-like lectin 9 (Homo sapiens) (UniProt Q9Y336). The experiment can be described thus: Hs-Siglec9 ALPHAscreen SOP 20170721. Conditions: 10 µM.
For the next experiment, the system named is Trypanosoma cruzi. The experiment can be described thus: Trypanosoma cruzi phosphomannomutase and mannose-1-phosphate guanylyltransferase assay. The experiment is classed as functional. The settings on record: 10 µM.
The target in experiment [4] is T2, Arginase-2, mitochondrial (Homo sapiens) (UniProt P78540).
T2 sequence (whole entry): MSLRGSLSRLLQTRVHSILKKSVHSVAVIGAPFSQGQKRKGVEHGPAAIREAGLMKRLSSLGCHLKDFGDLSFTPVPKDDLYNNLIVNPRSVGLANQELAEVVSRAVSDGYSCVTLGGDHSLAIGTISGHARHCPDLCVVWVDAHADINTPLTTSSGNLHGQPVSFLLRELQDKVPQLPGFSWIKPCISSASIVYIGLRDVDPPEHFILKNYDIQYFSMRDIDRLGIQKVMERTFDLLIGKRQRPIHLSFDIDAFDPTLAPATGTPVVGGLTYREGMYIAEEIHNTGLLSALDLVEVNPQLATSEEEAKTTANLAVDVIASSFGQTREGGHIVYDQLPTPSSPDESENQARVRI
The experiment can be described thus: in vitro enzyme assay to detect the production of urea directly proportional to the activity of Arginase II. Further: in the data most compounds retested in dose-response had high values. The experiment is classed as functional. The settings on record: 33.3 µM.

Experiment [5] deals with T3, Proteasome subunit beta (Trypanosoma cruzi) (UniProt O96673).
T3 sequence (whole entry): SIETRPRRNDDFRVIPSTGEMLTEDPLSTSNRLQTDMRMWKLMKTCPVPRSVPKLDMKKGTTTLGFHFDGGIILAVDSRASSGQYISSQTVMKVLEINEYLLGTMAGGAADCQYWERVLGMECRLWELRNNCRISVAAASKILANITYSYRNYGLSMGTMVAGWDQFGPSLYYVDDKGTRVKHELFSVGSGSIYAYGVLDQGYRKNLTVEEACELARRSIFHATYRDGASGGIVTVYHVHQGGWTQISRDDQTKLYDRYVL
The experiment can be described thus: Trypanosoma cruzi proteasome chymotrypsin-like activity (TcProtChymo) assay. Further: in the data most compounds retested in dose-response had high values. The class given is functional. The settings on record: 9.37 µM.

The species entered for the next experiment is Homo sapiens. The experiment can be described thus: To identify inhibition of the IFN signalling (Jak-Stat) pathway via expression of an eGFP reporter gene under the control of an IFN-stimulated response element (ISRE) containing MxA promoter. Conditions: 30 µM. The class given is functional. (In general: A reporter such as luciferase makes a cellular process visible.)

The target of experiment [6] is T4, Tyrosyl-tRNA synthetase, putative (Trypanosoma cruzi (strain CL Brener)) (UniProt Q4DSP6).
T4 sequence (whole entry): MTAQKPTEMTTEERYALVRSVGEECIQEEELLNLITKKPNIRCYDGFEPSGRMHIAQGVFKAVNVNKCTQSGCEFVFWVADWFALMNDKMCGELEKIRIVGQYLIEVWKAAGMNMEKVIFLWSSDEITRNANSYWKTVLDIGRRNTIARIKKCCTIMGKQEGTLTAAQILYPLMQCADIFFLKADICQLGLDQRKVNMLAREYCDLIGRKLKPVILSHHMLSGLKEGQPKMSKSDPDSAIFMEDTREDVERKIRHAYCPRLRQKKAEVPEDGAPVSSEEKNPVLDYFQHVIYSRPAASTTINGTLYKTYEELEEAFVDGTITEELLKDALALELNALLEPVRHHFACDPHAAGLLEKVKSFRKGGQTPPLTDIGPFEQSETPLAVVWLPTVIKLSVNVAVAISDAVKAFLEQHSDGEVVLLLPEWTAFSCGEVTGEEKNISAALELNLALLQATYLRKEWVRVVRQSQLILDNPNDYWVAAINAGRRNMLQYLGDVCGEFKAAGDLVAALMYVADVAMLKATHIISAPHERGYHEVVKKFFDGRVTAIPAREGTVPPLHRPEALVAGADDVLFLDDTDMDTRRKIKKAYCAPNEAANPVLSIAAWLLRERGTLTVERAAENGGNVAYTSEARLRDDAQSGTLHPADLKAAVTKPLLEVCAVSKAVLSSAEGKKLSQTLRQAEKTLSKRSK
The experiment can be described thus: Trypanosoma cruzi tyrosyl tRNA synthetase (TcYRS) _High Tyrosine SOP. Further: in the data most compounds retested in dose-response had high values. The settings on record: 30 µM. The experiment is classed as functional.

Experiment [7] deals with T4, Tyrosyl-tRNA synthetase, putative (Trypanosoma cruzi (strain CL Brener)). Put plainly: Trypanosoma cruzi tyrosyl tRNA synthetase (TcYRS) SOP. The settings on record: 30 µM. The class given is functional.
The target in experiment [8] is Chromo domain-containing protein 1 (Saccharomyces cerevisiae (strain ATCC 204508 / S288c) (Baker's yeast)) (UniProt P32657). The experiment can be described thus: ScCHD-1 Enzyme Inhibition Assay. Further: in the data most compounds retested in dose-response had high values. The class given is functional. The settings on record: 30 µM.
Chain of Chromo domain-containing protein 1 (Saccharomyces cerevisiae (strain ATCC 204508 / S288c) (Baker's yeast)) (P32657 whole entry, the tested form may be a part): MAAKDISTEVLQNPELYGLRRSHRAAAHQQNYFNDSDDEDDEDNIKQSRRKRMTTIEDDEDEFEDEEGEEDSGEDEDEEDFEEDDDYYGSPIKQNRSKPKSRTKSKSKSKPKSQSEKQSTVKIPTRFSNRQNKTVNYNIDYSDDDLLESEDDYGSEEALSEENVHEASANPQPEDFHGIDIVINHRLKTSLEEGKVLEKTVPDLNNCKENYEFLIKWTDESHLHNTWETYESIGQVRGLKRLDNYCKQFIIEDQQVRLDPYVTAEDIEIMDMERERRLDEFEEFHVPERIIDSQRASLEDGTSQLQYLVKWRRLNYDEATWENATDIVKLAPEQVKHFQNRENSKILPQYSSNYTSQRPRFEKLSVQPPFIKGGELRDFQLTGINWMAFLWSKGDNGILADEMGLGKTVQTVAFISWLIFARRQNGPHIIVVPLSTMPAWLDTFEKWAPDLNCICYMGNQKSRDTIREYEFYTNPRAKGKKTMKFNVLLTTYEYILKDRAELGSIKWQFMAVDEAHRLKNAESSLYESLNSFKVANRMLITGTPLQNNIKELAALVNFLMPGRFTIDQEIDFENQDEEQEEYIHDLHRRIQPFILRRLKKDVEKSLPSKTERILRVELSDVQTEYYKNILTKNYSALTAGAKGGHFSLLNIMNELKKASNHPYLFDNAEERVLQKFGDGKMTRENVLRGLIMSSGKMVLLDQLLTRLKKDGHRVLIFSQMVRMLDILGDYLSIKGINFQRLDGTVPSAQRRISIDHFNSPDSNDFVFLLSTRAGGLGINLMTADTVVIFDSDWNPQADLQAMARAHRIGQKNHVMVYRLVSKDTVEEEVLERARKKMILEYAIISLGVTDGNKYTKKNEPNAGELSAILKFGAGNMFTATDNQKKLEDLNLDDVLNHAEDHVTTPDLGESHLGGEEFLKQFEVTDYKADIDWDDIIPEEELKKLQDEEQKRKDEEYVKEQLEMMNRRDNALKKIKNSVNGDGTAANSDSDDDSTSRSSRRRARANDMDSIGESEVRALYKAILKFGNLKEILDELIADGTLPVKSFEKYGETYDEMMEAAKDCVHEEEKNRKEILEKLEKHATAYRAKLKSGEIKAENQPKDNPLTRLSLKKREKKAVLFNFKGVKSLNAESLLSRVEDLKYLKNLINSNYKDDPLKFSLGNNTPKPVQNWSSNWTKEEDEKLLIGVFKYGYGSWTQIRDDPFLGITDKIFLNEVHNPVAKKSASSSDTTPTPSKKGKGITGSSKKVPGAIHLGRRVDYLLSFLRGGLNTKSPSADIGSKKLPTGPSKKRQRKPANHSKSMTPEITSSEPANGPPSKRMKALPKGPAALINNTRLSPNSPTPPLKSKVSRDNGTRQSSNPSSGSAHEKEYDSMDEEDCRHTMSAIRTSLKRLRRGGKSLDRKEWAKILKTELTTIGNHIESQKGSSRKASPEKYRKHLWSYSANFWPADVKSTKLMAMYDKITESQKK

Chain of Protein translocase subunit SecA (Escherichia coli (strain K12)) (P10408 whole entry): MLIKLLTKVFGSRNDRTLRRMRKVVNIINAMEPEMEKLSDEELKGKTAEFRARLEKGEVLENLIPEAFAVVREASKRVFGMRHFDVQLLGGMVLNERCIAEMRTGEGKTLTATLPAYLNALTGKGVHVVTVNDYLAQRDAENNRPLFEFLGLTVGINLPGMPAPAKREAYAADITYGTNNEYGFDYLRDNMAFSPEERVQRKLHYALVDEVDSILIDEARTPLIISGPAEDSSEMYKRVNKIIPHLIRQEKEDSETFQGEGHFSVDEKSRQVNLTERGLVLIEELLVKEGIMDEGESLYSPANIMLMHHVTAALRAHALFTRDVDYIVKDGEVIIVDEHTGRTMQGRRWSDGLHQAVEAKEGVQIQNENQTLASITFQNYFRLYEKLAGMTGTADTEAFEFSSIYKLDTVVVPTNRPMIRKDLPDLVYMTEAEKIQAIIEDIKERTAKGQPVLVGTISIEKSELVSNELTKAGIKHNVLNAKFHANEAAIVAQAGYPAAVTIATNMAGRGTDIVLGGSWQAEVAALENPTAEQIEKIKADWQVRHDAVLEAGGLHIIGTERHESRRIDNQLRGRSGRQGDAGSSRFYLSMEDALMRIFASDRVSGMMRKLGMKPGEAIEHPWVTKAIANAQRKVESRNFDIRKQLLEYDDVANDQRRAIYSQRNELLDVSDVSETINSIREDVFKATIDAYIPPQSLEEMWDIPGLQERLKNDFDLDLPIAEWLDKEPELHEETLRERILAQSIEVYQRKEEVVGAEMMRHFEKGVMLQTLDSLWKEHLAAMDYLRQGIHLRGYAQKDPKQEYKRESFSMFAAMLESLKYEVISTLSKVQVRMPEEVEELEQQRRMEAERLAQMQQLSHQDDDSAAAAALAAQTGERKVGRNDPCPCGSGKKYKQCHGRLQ
Chain of Sialic acid-binding Ig-like lectin 9 (Homo sapiens) (Q9Y336 whole entry): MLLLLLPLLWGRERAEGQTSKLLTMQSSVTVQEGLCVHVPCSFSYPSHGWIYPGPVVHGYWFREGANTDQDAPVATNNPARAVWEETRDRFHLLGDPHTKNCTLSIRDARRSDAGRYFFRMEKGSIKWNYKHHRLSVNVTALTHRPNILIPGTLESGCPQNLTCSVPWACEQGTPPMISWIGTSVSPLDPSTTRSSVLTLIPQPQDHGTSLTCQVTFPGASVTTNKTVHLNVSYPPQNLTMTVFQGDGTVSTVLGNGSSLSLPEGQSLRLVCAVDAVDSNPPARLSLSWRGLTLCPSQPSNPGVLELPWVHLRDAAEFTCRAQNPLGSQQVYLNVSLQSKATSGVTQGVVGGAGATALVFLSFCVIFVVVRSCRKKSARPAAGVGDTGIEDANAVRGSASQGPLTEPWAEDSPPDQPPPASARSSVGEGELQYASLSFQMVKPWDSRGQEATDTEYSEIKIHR

In the case of `CCOc1ncccc1C(=O)N1CCCC1c1c(C)nn(C)c1OC` (stereo not given), the Percent Effect in experiment [1] is 1.2%; in experiment [2], 0%; in experiment [3] it was 10.2%; with Trypanosoma cruzi it was 1.68%; in [4] it was -2.25%; in [5], -2.81%. Moreover, the Percent Effect in the experiment listed under Homo sapiens was -1.22%; in experiment [6] it was 4.9%; in experiment [7] it was 11.8%; in experiment [8], -4.83%.
For `Cc1nc(C)n(CC2CCCN2Cc2cn3ccsc3n2)n1` (stereo not given), the Percent Effect in experiment [1] was 1.01%; in experiment [2], 12.8%; in experiment [3] it was -7.58%; in the experiment with Trypanosoma cruzi it was -2.72%; in experiment [4] it was -1.23%; in [5], 19%. The Percent Effect in the experiment listed under Homo sapiens was 27.5%; in [6] it was 3.35%; in [7], 13.2%; in experiment [8], -5.22%.
`CCc1nc(C2CCCN2C(=O)CCn2cncn2)no1` (stereo not given): the Percent Effect in experiment [1] is -0.886%; in [2], 0%; in [3], 9.32%; with Trypanosoma cruzi it was -1.49%; in experiment [4], 1.02%; in [5], 3.51%. Besides, the Percent Effect is 3.97% in the experiment filed under Homo sapiens, 0.98% in experiment [6], -2.35% in experiment [7] and -0.634% in experiment [8].
For the compound `Cc1noc(C2CCN(C(=O)CCNc3ncccn3)CC2)n1`, the Percent Effect is -0.897% in experiment [1]; 12.8% in experiment [2]; -14% in experiment [3]; 5.92% in the experiment on Trypanosoma cruzi; 0% in experiment [4]; 9.98% in experiment [5]. Moreover, the Percent Effect was 14.8% in the experiment listed under Homo sapiens, 6.22% in experiment [6], 22.9% in [7] and -4.88% in experiment [8].
As to `CCc1[nH]ncc1C(=O)N1CCCC(n2cccn2)C1` (stereo not given), the Percent Effect in experiment [1] was -3.15%; in [2], 13.3%; in experiment [3], 7.05%; with Trypanosoma cruzi, -2.21%; in experiment [4], 4.88%; in experiment [5] it was 7.38%. Further, the Percent Effect in the experiment filed under Homo sapiens is -9.13%; in [6], 4.74%; in experiment [7], 15.4%; in [8], -7.04%.
For `Cc1ccc2oc(C(=O)N3CCCC(c4noc(C)n4)C3)cc2n1` (stereo not given), the Percent Effect in experiment [1] was -2%; in [2] it was 5.13%; in [3], 1.38%; in the experiment with Trypanosoma cruzi, -3.66%; in [4], 4.51%; in experiment [5], 3.84%. The Percent Effect in the experiment listed under Homo sapiens was 11%; in [6], 4.31%; in [7] it was 8.43%; in experiment [8], -2.57%.
Take `CCn1c(C)cc(C(=O)N2CCCC(n3nc(C)nc3C)C2)c1C` (stereo not given): the Percent Effect is -5.54% in experiment [1]; 12.8% in experiment [2]; -10.5% in experiment [3]; 7.23% with Trypanosoma cruzi; -0.41% in [4]; 4.35% in [5]. In addition, the Percent Effect in the experiment filed under Homo sapiens was 4.11%; in [6], 1.44%; in [7], 10.8%; in experiment [8], -5.05%.
As for `O=S(=O)(CCNC1CCc2ncnn2C1)c1ccccc1` (stereo not given), the Percent Effect in [1] is -0.316%; in experiment [2] it was 0%; in experiment [3] it was 9.36%; in the experiment on Trypanosoma cruzi, 0.746%; in experiment [4], -1.43%; in experiment [5] it was 5.09%. Moreover, the Percent Effect in the experiment filed under Homo sapiens stood at 0.944%; in experiment [6] it was 1.96%; in [7], 4.71%; in experiment [8] it was 5.51%.
For the compound `COCc1nc(CNC2CCSCC2)no1`, the Percent Effect was -6.18% in [1]; 2.7% in [2]; 1.55% in experiment [3]; 3.98% in the experiment on Trypanosoma cruzi; 1.75% in experiment [4]; 7.36% in [5]. For the same compound, the Percent Effect in the experiment filed under Homo sapiens is -12.7%; in experiment [6], 3.72%; in [7], 9.76%; in experiment [8], -0.943%.
Turning to `CCNC(=O)CCN1CCC(c2cc(N3CCOCC3)nc(C)n2)CC1`, the Percent Effect was -3.37% in experiment [1]; 5.41% in experiment [2]; 12.8% in [3]; 5.92% in the experiment on Trypanosoma cruzi; 16.4% in experiment [4]; 6.51% in experiment [5]. Besides, the Percent Effect worked out at 17.2% in the experiment filed under Homo sapiens, 2.66% in experiment [6], 9.76% in experiment [7] and 98.8% in experiment [8].
For the compound `OC(CNCCn1cccn1)c1ccc2c(c1)OCCO2` (stereo not given), the Percent Effect in [1] is -5.4%; in [2], 13.3%; in [3] it was 10.3%; with Trypanosoma cruzi it was 1%; in experiment [4] it was 0%; in experiment [5], 4.83%. The Percent Effect in the experiment filed under Homo sapiens is -2.77%; in [6], 4.74%; in experiment [7] it was 10.3%; in experiment [8], -13.4%.
In the case of `CC(=O)N(Cc1noc(C2CC2)n1)C1CCN(Cc2ccncc2)C1` (stereo not given), the Percent Effect in [1] was -3.41%; in experiment [2], 5.13%; in experiment [3] it was -20.1%; with Trypanosoma cruzi, 11.6%; in experiment [4], -4.51%; in experiment [5] it was 4.86%. The Percent Effect is 4.66% in the experiment listed under Homo sapiens, 1.44% in experiment [6], 10.8% in experiment [7] and -5.11% in experiment [8].
With `CC(C)(C)n1ncc2c1NC(=O)CC2c1ccccc1` (stereo not given), the Percent Effect in [1] is -4.86%; in experiment [2], 5.41%; in experiment [3], 5.59%; in the experiment on Trypanosoma cruzi it was 2.23%; in [4], -3.15%; in experiment [5], 13.2%. Moreover, the Percent Effect in the experiment listed under Homo sapiens was determined as 12.2%; in [6] it was 3.72%; in experiment [7] it was 14.6%; in experiment [8], 96%.
